The full list was thinned out, with hits kept by preference.
TbPYK inhibitor – qHTS of Trypanosoma Brucei Inhibitors | TbPYK enzyme, Kinase-Glo Plus ATP luminescence, 45 min | pyruvate kinase (Trypanosoma brucei), Q57TT1 | Potency, µM (titrated, usually from 76.8 µM), for inactives: at the top dose activity, negative = inhibition, actives largely listed as inhibitors | 410,000 compounds, 0.12% hits; also: potency is read from the fitted curve at half-maximal effect; % is scaled to controls: 0 for no effect and ±100 for the full control effect; nearly all actives have a fitted effect of over 50% in size
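Enzyme and substrate buffer are dispensed first and compound is pin-transferred. ADP at 130 uM final then starts the reaction, which runs 45 min at room temperature. Detection reagent is added for 10 min before luminescence is imaged.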
Sm TGR block – qHTS Assay for the Inhibitors of Schistosoma Mansoni Peroxiredoxins | Schistosoma mansoni thioredoxin glutathione reductase (TGR), Q962Y6 | AID 485364, 2010 | Potency, µM (series often up to 114 µM), without a hit: at the top dose activity change, negative = inhibition, most hits filed as inhibitors | purified TGR, DTNB reduction, TNB absorbance 405 nm | 360,000 compounds, 3% hits; also: potency is read from the fitted curve at half-maximal effect; % is scaled to controls: 0 for no effect and ±100 for the full control effect; nearly all actives have a fitted effect of over 60% in size
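First, TGR (20 nM dispensed) and NADPH were mixed with compound. Second, a 15 min room-temperature incubation followed. Third, further NADPH and then DTNB were added to start the reaction. Finally, TNB absorbance was monitored kinetically.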
LmPK inhibitor – qHTS Assay for Inhibitors of Leishmania Mexicana Pyruvate Kinase (LmPK) | Q27686 | Potency, µM (top dose mostly 57.5 µM), for the others: top-dose activity change, negative = inhibition, hits mostly inhibitors | AID 1721, 2009 | purified LmPK, Kinase-Glo ATP luminescence, 1 h | 290,000 compounds, 0.37% hits; also: potency is read from the fitted curve at half-maximal effect; % is scaled to controls: 0 for no effect and ±100 for the full control effect
Target sequence (Q27686 whole entry, looked up): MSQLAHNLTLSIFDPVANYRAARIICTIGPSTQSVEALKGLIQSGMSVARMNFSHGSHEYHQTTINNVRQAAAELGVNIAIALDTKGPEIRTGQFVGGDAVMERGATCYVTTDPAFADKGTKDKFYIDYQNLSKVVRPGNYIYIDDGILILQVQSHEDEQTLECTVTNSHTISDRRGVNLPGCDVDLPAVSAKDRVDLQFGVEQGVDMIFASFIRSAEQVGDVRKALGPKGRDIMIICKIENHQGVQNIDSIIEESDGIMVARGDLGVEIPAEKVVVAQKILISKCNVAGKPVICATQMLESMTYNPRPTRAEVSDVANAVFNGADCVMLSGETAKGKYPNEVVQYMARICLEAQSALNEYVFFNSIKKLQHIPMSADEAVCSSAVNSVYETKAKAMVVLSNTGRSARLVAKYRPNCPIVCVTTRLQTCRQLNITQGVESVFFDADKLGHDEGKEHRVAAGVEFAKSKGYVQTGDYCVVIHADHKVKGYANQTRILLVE
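Pyruvate kinase activity monitored as ATP production (luciferase luminescence). Conditions: 0.1 nM enzyme, 0.5 mM PEP, 0.1 mM ADP, 1 h, RT; normalized against uninhibited and no-enzyme wells.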
FBPA Giardia inh – qHTS Assay for Inhibitors of Fructose-1,6-bisphosphate Aldolase from Giardia Lamblia; A8B2U2; purified Giardia FBPA; Potency, µM (series often up to 59.6 µM), for inactives: top-dose activity, negative = inhibition, hits mostly inhibitors; 290,000 compounds, 0.71% hits; also: potency is read from the fitted curve at half-maximal effect; % is scaled to controls: 0 for no effect and ±100 for the full control effect; nearly all actives have a fitted effect of over 55% in size
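Giardia FBPA (40 nM reagent) was preincubated 10 min at RT with compound (up to 57.5 uM final), then substrate plus GAPDH/TPI/NAD/arsenate coupling system with diaphorase/resazurin was added; resorufin fluorescence (525/598 nm) was read after 20 min.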
Cycloheximide cs – Cycloheximide Counterscreen for Small Molecule Inhibitors of Shiga Toxin. max response, %. cell reporter, cycloheximide protein synthesis inhibition counterscreen. 300,000 compounds, 12% hits. AID 2314, 2010; in the data active = max response mostly above about 13%, no sharp cut-off; inactive = mostly below about 14%; also: read at 38.3 µM for the half of the compounds with a filed dose; 0% is about no effect
Shiga toxin inh – A qHTS for Small Molecule Inhibitors of Shiga Toxin; inhibition, % at 38.7 µM; AID 2315, 2010; 290,000 compounds, 9.2% hits; Vero cells, Shiga toxin protein synthesis inhibition reporter; in the data active = inhibition mostly above about 28%, no sharp cut-off; inactive = mostly below about 43%; also: 0% is about no effect
An asterisk follows results filed as active; i = inactive; ? = inconclusive; nt = no result shown; [ ] = dose if it differs, or a comment. Unless noted, calls follow the shape of the dose curve; as a rule, active = well fitted curve in the direction sought with a large enough effect; inconclusive = small, poorly fitted or top-dose-only effect, or another doubt; inactive = no such curve, though single readings can be large; an effect the other way counts as inactive or inconclusive.

SMILES	TbPYK inhibitor	Sm TGR block	LmPK inhibitor	FBPA Giardia inh	Cycloheximide cs	Shiga toxin inh
Cc1cccc(-c2nc(CS(=O)CC(=O)NCc3ccco3)c(C)o2)c1 (centres undefined)	-8.0%	?	-3.9%	-0.4%	10.0	16.5
Fc1ccccc1CCNCc1cccc2ccccc12	-0.7%	3.7%	-1.5%	-7.1%	17.8*	26.3
Cc1ccccc1N1CC(c2nc3ccccc3n2Cc2ccc(Br)cc2)CC1=O (centres undefined)	-1.9%	0.0%	nt	nt	nt	nt
CCC1NC(=O)c2cccnc2-n2c1nc1cc(F)ccc1c2=O (centres undefined)	2.1%	nt	nt	nt	nt	nt
CCc1nnc(NC(=O)c2cc(Cl)ccn2)s1	2.5%	-24.8%	-2.2%	8.1%	40.9*	77.4*
O=C(Nc1cccc(Br)c1)c1ccc(CN2CCc3ccccc3C2)cc1	0.9%	0.0%	-1.5%	-4.0%	17.4*	18.9
Cc1ccc(S(=O)(=O)c2c(C)nn(C(C)(C)C)c2OC(=O)CC(C)C)cc1	-3.9%	3.6%	1.1%	-0.1%	4.2	-28.7
COc1ccc2c(C)cc(=O)oc2c1	-3.1%	nt	nt	0.2%	nt	nt
O=C1CCCCC1Sc1nnc(Nc2ccccc2)s1 (centres undefined)	0.9%	0.9%	-0.7%	-15.3%	38.3*	98.8*
Cc1nn(CCCC(=O)NCc2ccccc2)c(=O)c2cc3sccc3n12	-4.8%	-8.1%	nt	nt	nt	nt
Cc1ccc(S(=O)(=O)N2CCCC2C(=O)OCc2ccco2)cc1 (centres undefined)	-13.2%	4.47µM*	-3.2%	1.9%	5.7	-1.8
CCCCC/C=C\C\C=C/C=C/C=C/[C@@H](SCC(NC(C)=O)C(=O)O)[C@@H](O)CCCC(=O)O (some centres undefined)	nt	nt	nt	5.4%	nt	nt
Cc1ccc(-c2nc3ccccc3o2)cc1NC(=O)c1cccc2c(Cl)cccc12	0.0%	-4.6%	nt	nt	nt	nt
COc1ccc(N2C(=O)CC(N3CCCC4CCCCC43)C2=O)cc1 (centres undefined)	-1.1%	11.2µM*	-12.9%	2.9%	-1.2	-3.5
COc1cc(/C=C/[N+](=O)[O-])ccc1OC(=O)c1cccnc1	?	1.78µM*	-3.7%	-19.6%	-1.4	-5.3
O=C(CCNS(=O)(=O)c1ccc2c(c1)CCCC(=O)N2)Nc1cccc(Cl)c1	-5.2%	3.8%	nt	nt	nt	nt
NC(=O)c1c(NC(=O)C2CCCO2)sc2c1CCCC2 (centres undefined)	-5.4%	-1.9%	0.3%	-11.1%	37.9*	56.5*
COc1ccc(/C=N/Nc2nc(Nc3ccccc3)nc(N3CCCCC3)n2)cc1OC	3.4%	-6.1%	0.8%	-5.8%	34.2*	146.7*
COc1ccc(O[C@H]2C=C[C@@H](c3ccccc3)O[C@H]2COC(=O)CC/C(C)=N\OC[C@@H](O)COCc2ccco2)cc1	nt	nt	nt	-0.2%[12.9 µM]	nt	nt
CCCCC(=O)OCC(=O)c1[nH]c(C)c(C(=O)OCC)c1C	6.5%	-12.4%	1.7%	3.9%	31.4*	84.5*
COc1ccc(C2N=C(c3ccccc3)NC(c3ccccc3)=N2)cc1	4.0%	3.1%	6.1%	-0.1%	-3.0	-0.9
COc1ccc(-c2cn3c4c(sc3n2)CCCC4)cc1	nt	0.0%	6.1%	?	35.6*	36.4
CCOC(=O)Cc1nnc(NC(=O)c2ccccc2OCC)s1	11.5%	-1.8%	-0.6%	0.7%	-5.3	-2.4
O=C(Nc1ccccc1C(F)(F)F)c1cccnc1	-0.3%	0.7%	1.3%	5.6%	-2.0	-7.4
Cc1nc(NC(=O)/C=C/c2ccccc2)sc1C(=O)N(C)C	-3.7%	-5.2%	1.8%	3.2%	40.2*	80.3*
SMILES	TbPYK inhibitor	Sm TGR block	LmPK inhibitor	FBPA Giardia inh	Cycloheximide cs	Shiga toxin inh
COc1ccc(CC(=O)N/N=C(/C)c2ccco2)cc1	-0.4%	-0.4%	-4.8%	-0.4%	0.8	-7.5
CC(C)CCNC(=O)C1(C)CCN1Cc1ccc2ccccc2c1 (centres undefined)	0.0%	nt	nt	nt	nt	nt
COc1cc(C(=S)N2CCCCC2)ccc1OCC(=O)Nc1ccccc1Cl	-10.7%	7.9%	2.7%	-0.8%	-4.5	8.5
O=C(N/N=C/c1c(Cl)cccc1Cl)c1cccc(F)c1	-15.7%	35.5µM*	5.3%	4.2%	17.5	13.8
Cn1cccc1C(=O)N1CCC2(CCCN(c3ccccc3)C2)CC1	2.5%	nt	nt	-3.8%	nt	nt
CCCC(=O)Nc1cc(C)c(NC(=O)c2ccccn2)cn1	4.5%	3.0%	-4.7%	-13.2%	28.1*	85.8*
Clc1ccccc1Oc1cnc2ccccc2n1	-5.5%	7.7%	0.7%	-1.1%	16.1	21.6
O=C(Nc1nccs1)c1ccc(COc2ccc(F)cc2)o1	-1.7%	-6.4%	3.8%	-2.4%	32.3*	52.0
CC(/C=N/NC(=O)c1cc(-c2ccc(C)o2)[nH]n1)=C\c1ccccc1	-0.9%	-34.8%	2.5%	1.8%	-2.4	-5.8
S=c1[nH]nc(Nc2cccc3ccccc23)s1	?	8.8%	-22.3%	-8.3%	-1.9	-3.5
CC(C)Cc1nn2c(=O)cc(COC(=O)c3ccc(NC(=O)C4CCCCC4)cc3)nc2s1	-4.4%	-1.7%	nt	nt	nt	nt
O=C(N/N=C/c1ccco1)c1cc(-c2ccccc2)n[nH]1	-2.1%	-26.1%	0.3%	-0.5%	19.5*	45.7*
COc1ccc2c(c1)O/C(=C\c1ccco1)C2=O	-11.4%	7.94µM*	-8.4%	?	29.7*	38.2
COc1ccc(Cl)cc1Cn1c(C)c(C(=O)NCc2ccc(F)cc2)sc1=O	4.4%	nt	nt	nt	nt	nt
CN(C(=O)CSc1nc2ccc(NC(=O)c3ccc(F)cc3)cc2s1)c1ccccc1	1.6%	-1.1%	nt	nt	nt	nt
COc1ccc(C#Cc2ccc3c(c2)c(=O)c2ccccc2n3C)cc1	5.4%	?	2.6%	-21.7%	1.2	3.6
COc1ccc(C(=O)Nc2cccc(C(=O)N3CCCC3)c2)cc1	4.8%	65.6%	0.5%	-4.3%	10.6*	9.2
FC(F)Oc1ccc(C2N=C(c3ccccc3)NO2)cc1 (centres undefined)	0.7%	?	-0.3%	-9.4%	45.4*	78.6*
C=CCN(CC=C)c1cnn(-c2nc3ccccc3[nH]2)c(=O)c1Cl	-5.7%	-6.8%	15.8µM*	-5.5%	27.1*	88.6*
C=CCOC(=O)/C=C/C(=O)NC(N)=O	-17.7%	1.26µM*	8.8%	-0.2%	-2.0	-8.0
